About 5,400 (1.5%) of roughly 370,000 compounds were called active. For the sample, actives were picked, then their nearest neighbours and some compounds at random. Unmarked numbers belong to inactive results.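 The calls were made as follows: active = activation above the mean of all tested compounds plus 3 SD (cut at about 5.5% in these data); inactive = the rest.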

Drawing on PubChem BioAssay AID652067 (The Scripps Research Institute Molecular Screening Center, 2013), this text covers activation for 90 compounds.

This experiment has as its system DAF-12 nuclear receptor (Haemonchus contortus). In words: H. contortus DAF-12 nuclear receptor activators, primary screen, cell-based, luminescence, HEK293, lit1-tk-luc reporter (AID 652067).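 Also: 100% = response to 3 µM Δ7-dafachronic acid high control.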 Conditions: HEK293 hcDAF-12 lit1-tk-luc reporter, at 6.8 µM, stronger effect = higher value, 0% DMSO, 100% Δ7-dafachronic acid.
`O=C(Nc1cccc2cccnc12)c1cccc(Cl)c1`: the activation is 5.97% (active).
The value for `Cc1cnc(C)c(N2CCN(C(=O)C3CCC(=O)N(CCc4cccc(F)c4)C3)CC2)n1` (stereo not given) was -0.94%; that for `Cc1ccccc1Nc1nc(N)nc(CSc2nnc3ccccn23)n1` was 0.54%.
Then `COC(=O)c1c(-c2ccc(OC)cc2)c2c(c3c4ccccc4n(S(=O)(=O)c4ccc(C)cc4)c13)C(=O)N(C)C2`, with 1.29%.
The value for `CCC(C)[C@@H](C(=O)OC)N(CCc1cn(Cc2ccccc2)nn1)S(=O)(=O)c1ccccc1Br` (stereo not given in full) was -2.4%.
`COC(=O)C12C=C3CC(c4ccccc4)=C3C(=O)N1Cc1[nH]c3ccccc3c1C2` (stereo not given): the activation is 1.08%.
In the case of `CC(=O)N1CCCN(C2=Nc3ccccc3Sc3ccccc32)CC1`, the activation is -0.4%.
In the case of `COc1ccc(SSc2ccc(OC)cc2C(=O)O)c(C(=O)O)c1`, the activation is 0.58%.
Then `Cc1ccc(NC(=O)c2cnc(SCC(=O)NCC3CCCO3)n(C)c2=O)cc1` (stereo not given), with 5.83% (active).
`Nc1ncnc2c1ncn2[C@@H]1O[C@H](C(=O)N[C@@H](CCc2ccccc2)C(=O)N2CCCN(Cc3cccs3)CC2)[C@@H](O)[C@H]1O`: the activation was -0.84%.
As to `CCOC(=O)C1CCN(C(=O)CSc2cc(=O)n(C)c3ccccc23)CC1`, the activation was 5.88% (active).
Then `C/C(=N\NC(=S)NCc1ccccc1)c1ccc(Cl)cc1`, with -0.65%.
For the compound `COc1ccc(C2=CN(Cc3ccccc3)C(c3ccc(OC)cc3)CC2=O)cc1` (stereo not given), the activation is -0.85%.
In the case of `CCOC(=O)c1ccccc1NC(=S)N1CCC(C(N)=O)CC1`, the activation was -0.3%.
The value for `C[C@@H](CN1C2=NC[C@@H](Cc3ccccc3)N2C[C@H]1Cc1ccc(O)cc1)NC(=O)CCC1CCCCC1` was -1.42%.
The value for `N#Cc1ccccc1NC(=O)COc1c(Br)cc(Br)c2cccnc12` was 5.88% (active).
The value for `COc1cccc(CNC(=O)CNS(=O)(=O)c2ccc3nc(C)sc3c2)c1OC` was -1.15%; that for `O=C(NC1CCCC1)C1CSCCS(=O)(=O)N1Cc1ccccc1` (stereo not given) was -0.49%.
For the compound `N[C@@H](Cc1ccccc1)C(=O)N1CCOCC1`, the activation is -1.46%.
For `COc1ccc(/C=C2\CC3(OC(C)=O)CCCN2C3)cc1` (stereo not given), the activation was -3.46%.
Turning to `COc1ccc(C(C)(O)c2nc(-c3cc(F)cc(F)c3)cs2)cc1` (stereo not given), the activation was -1.58%.
The value for `C[C@@H]1CN([C@@H](C)CO)C(=O)c2cccc(NC(=O)Nc3cccc4ccccc34)c2O[C@H]1CN(C)S(=O)(=O)c1ccccc1F` was -1.14%; that for `O=C(Nc1ccc([N+](=O)[O-])cc1)OCCc1ccccn1` was 1.17%; that for `N/C(=N\OC(=O)Cc1ccc([N+](=O)[O-])cc1)c1ccccn1` was 1.92%.
Then `C[n+]1ccccc1C1CCCC/C1=N\Nc1ccc([N+](=O)[O-])cc1[N+](=O)[O-]` (stereo not given), with 6% (active); and `CCCCN(CC)C(=O)c1ccccc1Oc1ccccc1`, with -2.5%.
As to `CC(C)C(=O)Nc1c(C(=O)c2ccc(F)cc2)oc2ccccc12`, the activation is -1.93%.
Then `CN1CCN(c2ccc(NC(=O)c3ccc4c(c3)OCCO4)cc2Cl)CC1`, with 6.55% (active); and `Nn1c(SCC(=O)Nc2cccc3ccccc23)nnc1-c1cc(-c2ccc(F)cc2)n[nH]1`, with -1.52%.
For `O=S1(=O)c2c(cccc2N2CCCCC2)O[C@H](COCc2ccccc2)CN1C1CC1`, the activation was -2.09%.
Then `COc1ccccc1C(=O)CSc1nnc(-c2ccccn2)n1-c1ccccc1`, with -3.35%.
Then `CCCCNC(=O)C[C@H]1C[C@@]2(C(=O)OC)C(=C[C@H](COCc3ccccc3)O[C@@H]2C)N(Cc2ccc(Cl)cc2Cl)C1=O`, with -3.26%; and `COc1ccc(C2=NOC(COC(=O)c3ccc4ccccc4n3)C2)cc1` (stereo not given), with 7.15% (active); and `CCOc1ccc2[nH]c(=S)sc2c1`, with -0.28%.
Turning to `COc1ccc(-n2c(COc3ccccc3)nnc2SCC(=O)Nc2ccc3c(c2)OCO3)cc1`, the activation is -3.31%.
Then `O=C(CSC(=S)N1CCOCC1)c1ccccc1`, with 6.9% (active); and `O=C(c1cccc(C(F)(F)F)c1)N1CC[C@H]2[C@H](CCCN2Cc2cc(F)cc(F)c2)C1`, with -0.81%; and `N#CCC[C@H]1CC[C@]2(CCCN(Cc3ccc(Cl)cc3)C2)O1`, with -0.47%.
Then `COC(=O)c1ccc(CNC(=O)c2ccc3oc(C(C)C)nc3c2)cc1`, with 0.43%; and `COC(=O)[C@]12C[C@H](CC(=O)NCCc3ccccc3OC)C(=O)N(Cc3ccco3)C1=C[C@H](C(C)C)O[C@@H]2C1CC1`, with -3.62%.
With `Cn1c(=NC(=O)c2cnccn2)sc2ccccc21`, the activation was 3.28%.
The value for `O=C(CCOc1ccccc1)NCc1ccccc1` was 0.79%; that for `COc1ccc(-c2ccc3c(n2)CCCN3S(=O)(=O)c2ccc(C)cc2)cc1` was -0.08%.
Turning to `O=C(Nc1cccnc1Cl)c1cc(-c2ccccc2O)on1`, the activation is 6.07% (active).
On to `Cc1cccc(Nc2nnc(SCC(=O)c3c(N)n(C4CC4)c(=O)[nH]c3=O)s2)c1C`, for which the activation was -1.19%.
`N/C(Cc1ccc([N+](=O)[O-])cc1)=N\OC(=O)COc1ccc2ccccc2c1`: the activation was -2.58%.
Then `CCCCOCCCNC(=O)C[C@H]1C[C@@]2(C(=O)OC)C(=C[C@H](COCc3ccccc3)O[C@@H]2C)N(Cc2cccc3ccccc23)C1=O`, with -1.88%.
Then `Cc1cc2c(C)nc(N/N=C/c3ccccc3)nc2o1`, with -0.61%; and `NC(=O)Nc1ccccc1C(=O)NCCc1ccccc1`, with 8.5% (active).
Then `O=C(CCCCCN1C(=O)C2C3C=CC(C3)C2C1=O)Nc1ccccc1` (stereo not given), with -1.48%; and `Cc1cc(C)cc(NC(=O)C(OC(=O)c2ccc(O)cc2)c2ccccc2)c1` (stereo not given), with 2.07%; and `CCOC(=O)[C@]12CCCC=C1N(Cc1ccc(OC)cc1)C(=O)[C@@H]2CC(=O)NCc1cccs1`, with -0.39%.
With `COC(=O)[C@]12C[C@H](CC(=O)NCc3ccccc3)C(=O)N(CCC3=CCCCC3)C1=C[C@H](C(C)(C)C)O[C@@H]2C`, the activation was 0.06%.
As for `COc1ccc(C)cc1NC(=O)C(OC(=O)c1cccc(S(=O)(=O)N(C)c2ccccc2)c1)c1ccccc1` (stereo not given), the activation was 0.81%.
The value for `Brc1ccc2nc(N3CCCC3)sc2c1` was 9.08% (active).
Then `COC(=O)c1c(NC(=O)COC(=O)[C@@H](NS(=O)(=O)c2ccccc2)C(C)C)sc2c1CCC2`, with 1.86%; and `COc1ccc(Cn2cc(CN3[C@@H](CC(C)C)COc4cc(Br)ccc4S3(=O)=O)nn2)cc1`, with -0.96%.
The value for `O=C(NN=Cc1ccco1)C(=O)Nc1ccc(Cl)c([N+](=O)[O-])c1` was -1.72%; that for `CCc1cc2c(=O)c(-c3nc4ccccc4n3C)c(CCCC(=O)O)oc2cc1OC(=O)C(C)(C)C` was -0.74%.
On to `CCCn1c(C)cc(C(=O)COC(=O)c2c(C)nn(-c3ccccc3)c2C)c1C`, for which the activation was -1.95%.
Turning to `COc1ccc2nc(-c3ccccn3)ccc2c1`, the activation was 8.16% (active).
The value for `O=C(COC(=O)/C=C/c1ccc(Cl)cc1)NC1CCS(=O)(=O)C1` (stereo not given) was -0.16%.
In the case of `Cc1ccc(-n2c(SCC(=O)Nc3ccc4c(c3)OCO4)nnc2-c2ccccn2)cc1`, the activation was -2.82%.
Then `COc1ccc(C(=O)C[n+]2ccc(C)cc2)cc1`, with 6.64% (active); and `O=C(NCc1ccccc1)[C@@H]1CCCN1C(=O)[C@@H](NS(=O)(=O)c1ccc(F)cc1F)C1CCCCC1`, with -1.11%; and `O=C(COC(=O)CCc1nc2ccccc2c(=O)[nH]1)Nc1ccc(N2CCOCC2)cc1`, with -1.31%.
The value for `CCCn1cc(SCC(N)=O)c2ccccc21` was 2.17%.
Turning to `CN(CC(=O)NC(=O)Nc1ccccc1F)Cc1ccccc1`, the activation is -0.6%.
The value for `COc1ccc(C(=O)O/N=C(\N)c2ccccn2)cc1[N+](=O)[O-]` was 6.36% (active).
For the compound `O=C(CSc1nnnn1C1CCCC1)Nc1ccc2c(c1)OCCO2`, the activation is 1.27%.
The value for `CC1CCCCC1NC(=O)Cn1c(=O)cnc2ccccc21` (stereo not given) was 0.69%; that for `CN1C[C@]2(C=C3CCCCC3n3c(=O)n(-c4ccccc4)c(=O)n32)N=C1NC(=O)c1ccccc1` (stereo not given in full) was -1.23%; that for `Cc1cc(O)c(C(=O)/C=C/c2c(F)c(F)c(F)c(F)c2F)c(=O)o1` was 8.11% (active).
Take `CCOC(=O)c1c(NC(=S)Nc2ccccc2)sc2c1CCN(C)C2`: the activation is 0.34%.
Turning to `COc1cccc(-c2nnc(SCCOc3ccc4c(C)cc(=O)oc4c3)o2)c1`, the activation is 0.05%.
As for `COc1ccccc1CCNC(=O)C1CCN(c2nc(C)cc(C)n2)CC1`, the activation was -0.5%.
In the case of `CC(OC(=O)c1cc2ccccc2[nH]1)C(=O)N(C)c1ccccc1` (stereo not given), the activation is 2.38%.
Consider `COc1ccccc1Cc1c(-c2ccc(Cl)cc2)nc2c3ccccc3ccn12`, for which the activation was 2.15%.
For the compound `Cc1c(C(C)c2ccccc2O)[nH]c2ccccc12` (stereo not given), the activation was 5.82% (active).
Then `CCOC(=O)c1c(C2CC2)csc1NC(=O)CSCc1c(C)noc1C`, with -3.08%.
On to `Cc1c(Cl)cccc1NC(=O)NCc1ccc(C)n1C`, for which the activation was 6.25% (active).
Then `COC(=O)N1Cc2ccnnc2CC1c1ccccc1Br` (stereo not given), with -2.69%; and `Cc1cccc(C(=O)Nc2c(-c3ccc(F)cc3)nc3ncccn23)c1`, with -3.14%; and `CC1=NCCN1S(=O)(=O)c1ccc(Br)c(C)c1`, with -1.01%.
As for `CC(C)c1ccc(Nc2ncccc2C#N)cc1`, the activation was 5.74% (active).
Then `COc1ccc(C(=O)Nc2ccnn2C2CCN(Cc3ccncc3)CC2)cc1`, with -0.02%; and `O=C(NCc1ccco1)C1CCCN(S(=O)(=O)c2ccc(Cl)s2)C1` (stereo not given), with -2.39%.
Then `O=C(Nc1ccccc1F)c1ccc(S(=O)(=O)N2CCCCCC2)cc1`, with -0.38%; and `COc1ccc(C#CCNCc2ccc(OC)cc2OC)cc1`, with -3.08%; and `CCc1ccccc1NC(=O)CSc1nnc(-c2cccs2)o1`, with 2.25%.
